Measured values taken from the supplement of paper PMC6555819.

These sequences were tested on PXR homodimer (NR concentration 270 nM) (assay: PBM binding z-score (relative to random genomic background probes); higher = stronger binding; sequences stand for … in GC…GCGATTGACAGCGTAGAATGAAGG).
How it was run: (§1)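 The probes on custom Agilent 4×180K protein-binding microarrays were double-stranded, with 34-nt variable regions bearing direct-repeat seeds, single-nucleotide variants, half-site ablations and random human genomic background sequences. Incubation lasted 1 h with ligand-free nuclear receptor dimers in PBS pH 7.4, 2% milk, 0.02% Triton X-100, 1 mM DTT, 0.2 mg/mL BSA and 0.4 mg/ml salmon testes DNA. Antibodies against each partner (one per run) detected bound dimers, and fluorescence scans were regression-normalized. Binding z-scores take the random background probes as reference.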

First: CCGAGTAGGTAACGAGGGGGCATTCAGTGCGAAT
Second: CTATTTAGGTTAAGGGGGTCATTCAGTTTGAAAG
The PBM binding z-score of the first is lower: 4.31 for the first, 12.3 for the second.

Going from CTATGTAGGTTCAGGGGGTCATTCAGTTTGAAAG to TCGAGTAGGTTACGGGCGCATTCAGGGATGAAGA, the PBM binding z-score falls from 10.6 to -0.432.

Compared with CTATGTACGTTAAGGGGGTCATTCAGTTTGAAAG, CCGAGTAGGTTCCGAGGGGGCATTCAGTGCGAAT is lower in PBM binding z-score: 9.08 for the first, 6.61 for the second.

Compared with CTATGTAGGTTAAGGGGGTCATTTAGTTTGAAAG, CCGATTAGGTTACGAGGGGGCATTCAGTGCGAAT is lower in PBM binding z-score: 10.3 for the first, 3.98 for the second.

Compared with CTATGTAGGTTAACGGGGTCATTCAGTTTGAAAG, TCGAGTAGGTTACGGGGGCATCCAGGGATGAAGA is lower in PBM binding z-score: 12.2 for the first, 1.02 for the second.

Going from CCGAGTAGGTTATGAGGGGGCATTCAGTGCGAAT to CCGAGTAGGTCACGAGGGGGCATTCAGTGCGAAT, the PBM binding z-score falls from 5.74 to 4.34.

First: TCGAGTAGGTTACGCGGGCATTCAGGGATGAAGA
Second: CCGCGTAGGTTACGAGGGGGCATTCAGTGCGAAT
The PBM binding z-score of the first is lower: -0.508 for the first, 4.05 for the second.

Compared with CTATGTAGGTTAAGGGGTTCATTCAGTTTGAAAG, CCGAGTAGGTTACGATGGGGCATTCAGTGCGAAT is lower in PBM binding z-score: 12.3 for the first, 0.101 for the second.

With TCGAGTAGGTTACGGGGTCATTCAGGGATGAAGA the PBM binding z-score was 2.57.

Each sequence was assayed on RARa:RXR (NR concentration 270 nM, RXRa partner concentration 90 nM) in the same assay as above.
How it was run: as §1

Compared with TCGAGTAGGTTACGGAGGCATTCAGGGATGAAGA, CTATGTAGGTTAAGCGGGTCATTCAGTTTGAAAG is higher in PBM binding z-score: 0.547 for the first, 3.31 for the second.

First: CGATGTAGGTTAAGGGGGTCATTCAGTTTGAAAG
Second: CTATGTAGGTTAAGGGGGCCATTCAGTTTGAAAG
The PBM binding z-score of the first is higher: 6.18 for the first, 2.17 for the second.

Compared with CTATGCAGGTTAAGGGGGTCATTCAGTTTGAAAG, TCGAGTAGGTTACTGGGGCATTCAGGGATGAAGA is lower in PBM binding z-score: 5.93 for the first, 0.925 for the second.

Compared with CCGACTAGGTTACGAGGGGGCATTCAGTGCGAAT, CCGAGTAGGTTACGAGGGGGCATTCGGTGCGAAT is higher in PBM binding z-score: 2.64 for the first, 2.98 for the second.

Compared with TCGAGTAGGTTACGGGGGCATTCAGGGATGAAGA, TCGAGTAGGTTACGGGGGCATTAAGGGATGAAGA is lower in PBM binding z-score: 2.98 for the first, 2.79 for the second.

Compared with CAATGTAGGTTAAGGGGGTCATTCAGTTTGAAAG, CTATGTAGGTTAATGGGGTCATTCAGTTTGAAAG is higher in PBM binding z-score: 6.32 for the first, 6.66 for the second.

Compared with CCGAGTAGGTTACGAGGCGGCATTCAGTGCGAAT, CTATGTAGGTGAAGGGGGTCATTCAGTTTGAAAG is higher in PBM binding z-score: 0.2 for the first, 6.01 for the second.

Compared with TCTAGTAGGTTACGGGGGCATTCAGGGATGAAGA, CCGAGTAAGTTACGAGGGGGCATTCAGTGCGAAT is lower in PBM binding z-score: 3.63 for the first, 2.13 for the second.

First: CTATGTAGGGTAAGGGGGTCATTCAGTTTGAAAG
Second: CTCTGTAGGTTAAGGGGGTCATTCAGTTTGAAAG
The PBM binding z-score of the first is lower: 5.58 for the first, 6.17 for the second.

First: CCGAGTAGGTAACGAGGGGGCATTCAGTGCGAAT
Second: CTATTTAGGTTAAGGGGGTCATTCAGTTTGAAAG
The PBM binding z-score of the first is lower: 2.24 for the first, 5.84 for the second.

Compared with CTATGTAGGTTCAGGGGGTCATTCAGTTTGAAAG, TCGAGTAGGTTACGGGCGCATTCAGGGATGAAGA is lower in PBM binding z-score: 6.89 for the first, 0.353 for the second.

Compared with CTATGTACGTTAAGGGGGTCATTCAGTTTGAAAG, CCGAGTAGGTTCCGAGGGGGCATTCAGTGCGAAT is lower in PBM binding z-score: 5.5 for the first, 2.14 for the second.

First: CTATGTAGGTTAAGGGGGTCATTTAGTTTGAAAG
Second: CCGATTAGGTTACGAGGGGGCATTCAGTGCGAAT
The PBM binding z-score of the first is higher: 5.8 for the first, 2.28 for the second.

Compared with CTATGTAGGTTAACGGGGTCATTCAGTTTGAAAG, TCGAGTAGGTTACGGGGGCATCCAGGGATGAAGA is lower in PBM binding z-score: 6.06 for the first, 3.31 for the second.

First: CCGAGTAGGTTATGAGGGGGCATTCAGTGCGAAT
Second: CCGAGTAGGTCACGAGGGGGCATTCAGTGCGAAT
The PBM binding z-score of the first is lower: 2.87 for the first, 4.38 for the second.

Compared with TCGAGTAGGTTACGCGGGCATTCAGGGATGAAGA, CTATGTAGGTTAAGGGGTTCATTCAGTTTGAAAG is higher in PBM binding z-score: 0.641 for the first, 3.12 for the second.

Work on CCGAGTAGGTTACGATGGGGCATTCAGTGCGAAT yielded a PBM binding z-score of 0.251.
